# Data reported in PubChem BioAssay (EPA / NIEHS).
# “And” between values parts separate entries of the source, which are not always exact repeats. Equal entries are not always repeated. The source made the active and inactive calls. The calls were made as follows: active = hit-call score of the fitted dose curve at least 0.9, where 1 is the maximum; inactive = score below 0.9.
# Read-out: Monokine induced gamma interferon (MIG), CXCL9 (gene 4283)
# Test: BSK_BE3C_MIG: BioMAP Diversity Plus: BE3C Assay for Monokine induced gamma interferon (MIG) Biomarker Activity (AID 2283035)
# Conditions: primary human bronchial epithelial cells; actives raise or lower the signal
# Protocol: BSK_BE3C is a cell-based, multiplexed-readout assay that uses bronchial epithelial cell, a human lung primary cell, with measurements taken at 24 hours after chemical dosing in a 96-well plate.BSK_BE3C_MIG is an assay component measured in the BSK_BE3C assay. It measures MIG antibody related to regulation of gene expression using ELISA technology.Data from the assay component BSK_BE3C_MIG was analyzed into 1 assay endpoint. This assay endpoint, BSK_BE3C_MIG, was analyzed with bidirectional fitting relative to DMSO as the negative control and baseline of activity. Using a type of binding reporter, gain or loss-of-signal activity can be used to understand changes in the signaling as they relate to the gene CXCL9. Furthermore, this assay endpoint can be referred to as a primary readout, because this assay has produced multiple assay endpoints where this one serves a signaling function. To generalize the intended target to other relatable targets, this assay endpoint is annotated to the cytokine intended target family, where the subfamily is chemotactic factor.
# The levels of cell surface (or secreted, indicated by the prefix "s") biomarker endpoints were measured by ELISA. Overt cytotoxicity to cells in confluent adherent cultures (all systems other than the BT system) was assessed by measuring total protein levels using sulforhodamine B (SRB) staining in parallel cultures at the time of biomarker measurements, indicated as SRB endpoints. For proliferation assays for adherent cell types, individual cell types are cultured at sub-confluence and relative cell numbers quantified by SRB staining at time points optimized for each system (48 h: 3C and CASM3C systems; 72 h: BT and HDF3CGF systems; 96 h: SAg system). SRB was performed by staining cells with 0.1% SRB after fixation with 10% TCA and reading wells at 560 nm.Viability and proliferation of PBMC (T cells) was quantified by Alamar Blue reduction for the SAg and BT systems. For PBMC viability (referred to as PBMC Cytotoxicity within the assay endpoint names), cells were plated (75,000/well in a 96-well plate) and then chemical samples added for 1 h before addition of activators, SEB and TSST-1 (20 ng/mL final concentration each). Cells were incubated for 90 h. Then, Alamar Blue (20 uL/well) (Invitrogen, Cat DAL1100) was added for 6 h, and the plates were read with a fluorescence microplate reader at 546/580 nm (excitation/emission). For PBMC proliferation, cells were plated and activated as above but incubated for only 16 h prior to addition of Alamar Blue. Plates were read after 6 h.
Compound,outcome,AC50
O=C(O)CCC(F)(F)C(F)(F)C(F)(F)C(F)(F)C(F)(F)C(F)(F)C(F)(F)F,inactive,–
O=C=Nc1cccc2c(N=C=O)cccc12,inactive,–
O=S(=O)(Cl)C(F)(F)C(F)(F)C(F)(F)C(F)(F)C(F)(F)C(F)(F)C(F)(F)C(F)(F)F,–,55.8 µM (active) and 53.6 µM (active)
O=S(=O)(O)CCC(F)(F)C(F)(F)C(F)(F)C(F)(F)F,inactive,–
FC(F)(F)C(F)(F)C(F)(F)C(F)(F)C(F)(F)C(F)(F)CC[Si](Cl)(Cl)Cl,inactive,–
C=C(C)C(=O)OCC(F)(F)C(F)(F)C(F)(F)C(F)F,inactive,–
C=CC(=O)OCCC(F)(F)C(F)(F)C(F)(F)C(F)(F)F,inactive,–
CCN(CC)c1ccc(C=O)c(O)c1,inactive,–
NCC(F)(F)C(F)(F)C(F)(F)C(F)(F)C(F)(F)C(F)(F)F,inactive,–
O=C=NCc1cccc(CN=C=O)c1,inactive,–
NC(=O)C(F)(F)C(F)(F)C(F)(F)F,inactive,–
NS(=O)(=O)C(F)(F)C(F)(F)C(F)(F)C(F)(F)C(F)(F)C(F)(F)F,inactive,–
O=C(O)C(F)(F)C(F)(F)C(F)(F)C(=O)O,inactive,–
O=C(O)CCC(F)(F)C(F)(F)C(F)(F)F,inactive,–
CCOC(=O)CC(=O)C(F)(F)C(F)(F)F,inactive,–
OCC(F)(F)C(F)(F)C(F)(F)C(F)(F)C(F)(F)C(F)(F)C(F)(F)C(F)(F)CO,–,43 µM (active) and 46.6 µM (active)
CCN(CC)c1ccc(C=O)cc1,inactive,–
Nc1cc([N+](=O)[O-])cc(Cl)c1O,inactive,–
OCCCC(F)(F)C(F)(F)C(F)(F)C(F)(F)C(F)(F)C(F)(F)C(F)(F)C(F)(F)F,–,56.5 µM (active) and 53.4 µM (active)
O=C(O)C(F)(F)C(F)(F)C(F)(F)OC(F)(C(F)(F)F)C(F)(F)F,inactive,–

Compound,outcome,AC50
O=C(O)C(F)(F)OC(F)(F)C(F)(F)OC(F)(F)C(F)(F)OC(F)(F)F,inactive,–
OC(O)C(F)(F)C(F)(F)F,inactive,–
Cc1cc(O)c(C(C)(C)C)cc1C(C)(C)C,–,11 µM (active)
C[C@]12CC[C@H]3C(=CCc4cc(O)ccc43)[C@@H]1CCC2=O,inactive,–
COC(F)(C(F)F)C(F)(F)F (stereo not given),inactive,–
CCOC(C=C(C)CCC=C(C)C)OCC,inactive,–
FC(F)(F)C(F)(F)C(F)(F)CC1CO1 (stereo not given),inactive,–
O=C(c1ccccc1)c1ccc(O)cc1O,inactive,–
OCC(O)CC(F)(F)C(F)(F)C(F)(F)C(F)(F)F (stereo not given),inactive,–
CCN(CC)c1ccc(N=Nc2ccccc2)cc1,inactive,–
O=S(=O)(OCC(F)(F)F)C(F)(F)C(F)(F)C(F)(F)C(F)(F)F,inactive,–
O=C(Cl)C(F)(F)C(F)(F)C(F)(F)C(F)(F)C(F)(F)C(F)(F)C(F)(F)F,inactive,–
CC(C)CCCC(C)CCO (stereo not given),inactive,–
O=C(O)C(F)(F)C(F)(F)C(F)(F)C(F)(F)C(F)(F)C(F)(F)C(F)F,inactive,–
OCCCCC(F)(F)C(F)(F)C(F)(F)C(F)(F)F,inactive,–
CC(C)(C)c1cc(CCC(=O)NCCCCCCNC(=O)CCc2cc(C(C)(C)C)c(O)c(C(C)(C)C)c2)cc(C(C)(C)C)c1O,inactive,–
C[Si](Cl)(Cl)CCC(F)(F)C(F)(F)C(F)(F)C(F)(F)C(F)(F)C(F)(F)F,inactive,–
CCN(CCO)S(=O)(=O)C(F)(F)C(F)(F)C(F)(F)C(F)(F)C(F)(F)C(F)(F)C(F)(F)C(F)(F)F,–,50.6 µM (active) and 43.2 µM (active)
FC(F)(F)C(F)(F)C(F)(F)C(F)(F)C(F)(F)C(F)(F)C(F)(F)CCI,inactive,–
Cc1ccc(S(=O)(=O)C(I)I)cc1,–,11 µM (active)
